The values below come from PubChem BioAssay AID652017 (The Scripps Research Institute Molecular Screening Center, 2013).

Among all 370,000 compounds or so, about 3,800 (1%) were called active. The list comes from a sample in which actives are over-represented; it also holds similar structures and randomly drawn compounds. Unmarked numbers belong to inactive results. Cut-off read from the data, not from the text of the source: active = activation above about 7.8%; inactive = the rest.

This test can be described thus: SMARCA2 (BRM) function activators, primary screen, cell-based, luminescence, high throughput (AID 652017).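 Note: 0% = vehicle wells and 100% = reference activator wells.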 The following applies: MG213 cells, MMTV-luciferase reporter, dexamethasone, overnight; at 9.1 µM; hits give high values. (In general: Reporter assays use an easily measured gene product as a stand-in for the process of interest.)
For the compound `COc1ccc2c(c1)NP(=S)(c1ccccc1)N2` (stereo not given), the activation is 0.4%.

For the compound `Cc1cc(C)c2c(c1)NP(=S)(c1ccccc1)N2` (stereo not given), the activation was 9.88% (active).

With `COP(=O)(Sc1ccccc1)C(Cc1ccccc1)NC(=O)OCc1ccccc1` (stereo not given), the activation is 0.4%.

`NCC(O)c1ccc(O)cc1` (stereo not given): the activation is -0.14%.

With `O=C(N/N=C/c1c(O)n(Cc2ccccc2)c(=O)[nH]c1=O)c1ccccc1`, the activation was 8.1% (active).

As to `O=C1CC(=O)N(Cc2ccccc2)C(=O)N1CCCCCCN1C(=O)CC(=O)N(Cc2ccccc2)C1=O`, the activation was 1.8%.

`COc1cccc(C(=O)N2C[C@H]3C[C@@H](C2)c2cccc(=O)n2C3)c1`: the activation was 0.48%.

Turning to `O=C(N/N=C/c1c(O)n(C2CC2)c(=S)[nH]c1=O)c1ccccc1`, the activation is 5.22%.

`Cc1ccccc1CCC[C@@H](CC1CCCCC1)CN(C)C(=O)Oc1ccccc1`: the activation was 0.55%.

Turning to `O=C(N/N=C/c1c(O)n(C2CC2)c(=S)[nH]c1=O)c1ccccc1Cl`, the activation was 1.16%.
